Pf Dd2 inh: qHTS Primary assay for Inhibitors of Plasmodium falciparum Dd2 growth in vitro | P. falciparum Dd2 growth, SYBR Green, 72 h | Potency, µM (series often up to 28.9 µM), inactives show at the highest dose activity, negative = inhibition, hits mostly inhibitors | actives 4.3% (n = 120,000); active = well fitted inhibition curve with a large enough effect;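 note: plate controls were DMSO vehicle for no effect and reference drug for full effect; nearly all actives have a fitted effect of over 65% in size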
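Readout: SYBR Green fluorescence, 485 nm excitation, 535 nm emission, after ~16 h lysis at 37C. Before that, Dd2-infected red cells (2.5% hematocrit) grew 72 h with compound, 29 uM top final concentration.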
* hit, by the source's call; i = inactive; [ ] = dose if it differs, or a comment. This excerpt belongs to a sample that is enriched for hits. Potency is the fitted concentration of half-maximal effect.

SMILES | Pf Dd2 inh
COc1ccccc1C(=O)NC[C@H]1Cn2c(-c3ccc(Cl)cc3)cnc2CO1 | 11µM*
Cc1ccc(C)c(NC(=O)C2CCCN(c3ncnc4onc(C)c34)C2)c1 (stereo not drawn) | -25%
CC(C)c1nc2c(c(-c3ccc(O)cc3)n1)CCN(Cc1cncs1)CC2 | -8%
CCN(CC)C(=O)CCc1c(C)nn(-c2ccc(F)cc2)c1Oc1ccccc1F | i
O=C(NC[C@H]1O[C@@H](CO)[C@@H](O)[C@H]1N1CCN(c2ccc(F)cc2)CC1)c1ccc(F)c(Cl)c1 | i
CN(C)c1nccnc1OC1CCN(C(=O)CC2CCCC2)C1 (stereo not drawn) | -9%
CCc1noc(-c2cccn3c(CNC(=O)c4ccccn4)nnc23)n1 | -26%
CN(C)c1cc(N2CCCC(NC(=O)Cc3ccsc3)C2)ncn1 (stereo not drawn) | 35%[5.79 µM]
Cc1ccc(C2Cn3nnc(C(=O)N4CCC(C(=O)Nc5ccc(Cl)c(C)c5)CC4)c3CO2)cc1 (stereo not drawn) | i
CCCSc1ncc(CN2CCCC3(CCNC3)C2)cn1 (stereo not drawn) | -2%
O=C(CN1C(=O)NC2(CCOCC2)C1=O)Nc1ccc2c(c1)OCCO2 | 22%
CN(C)C(=O)N1CCCC(c2nc(-c3ccccc3)no2)CCNC(=O)CC1 (stereo not drawn) | 7%
Cc1nn(-c2ccccc2)c(Oc2ccccc2F)c1CCC(=O)NCC1CC1 | i
CC(=O)N1CCc2nn(CC(=O)Nc3ccccc3C)c(=O)cc2C1 | -16%
O=C(NCc1ccccc1)C1CCC(=O)N1C1CCNCC1 (stereo not drawn) | 11%
Cc1noc(C)c1-c1cnc2[nH]cc(CC(=O)NCc3cccnc3)c2c1 | -11%[44.1 µM]
CCOc1ccc(NC(=O)c2cnn3c2NC(c2ccccc2)=CC3c2cccc(OC)c2OC)cc1 (stereo not drawn) | 2.5µM*
COc1cccc(Nc2cnc3ccc(N4CCOCC4)nn23)c1 | i
CN(C)CCN(C)[C@@H]1[C@H](O)[C@H](CO)O[C@@H]1CNC1CCN(C)CC1 | 9%
COc1cc(Cl)ccc1C(=O)NC1CCN(c2cc(C(F)(F)F)nc(C)n2)CC1 | 5µM*
COCCNC(=O)c1ccc2c(c1)C1(CCN(C)C1)CN2Cc1csc(C)n1 (stereo not drawn) | i
CC(C)N1C[C@H](O)C[C@H]1c1nnc2n1CCN(C(=O)CC1CCCC1)CC2 | -17%
COCC1CN(C2CCC2)CC12CCN(C(=O)Cc1ccccc1F)CC2 (stereo not drawn) | 5.6µM*
Cc1ccc(CNC(=O)c2ccc3c(c2)CN(Cc2ccc(N(C)C)cc2)CCO3)cc1 | -28%
COc1cc(N2C(=O)CSC23C(=O)N(Cc2ccc(C)cc2)c2ccccc23)cc(OC)c1OC (stereo not drawn) | -18%
SMILES | Pf Dd2 inh
CC(=O)Nc1ccc(-c2ccc(=O)n3c2[C@@H]2C[C@@H](CN(C(=O)COc4ccccc4)C2)C3)cc1 | 2%
CCCCn1cc(S(=O)(=O)c2ccc(C)cc2)c(=O)c2cc(F)c(N3CCCCC3)cc21 | -7%
CS(=O)(=O)N[C@H]1CCN2C(=O)c3cc(-c4cccc(C(F)(F)F)c4)ccc3NC(=O)[C@@H]2C1 | 3%
C[C@@H]1C(=O)O[C@H]2[C@H]1CC[C@@]1(C)Cc3sc(NC(=O)Nc4ccc(Oc5ccccc5)cc4)nc3[C@@H](C)[C@H]21 | 11µM*
C#CCNC(=O)c1nc(-c2ccc(Cl)cc2)c2ccccn12 | -26%[44.1 µM]
O=[N+]([O-])c1cccc(-c2noc([C@@H]3Cc4nc[nH]c4CN3Cc3ccc(F)cc3)n2)c1 | 10µM*
Cc1ccc(C(=O)N2CCC3(CC2)CC(N(Cc2ccccc2)C2CC2)CCO3)cc1 (stereo not drawn) | i
COc1ccc(C(=O)N2C[C@@H](Oc3ccccc3)C[C@H]2C(=O)N2CCOCC2)cc1 | -10%
CCCc1cnc2c(c1SCc1cccc(C)c1)c(=O)n(C)c(=O)n2C | 11µM*
COc1cc(C(=O)N2CCCN(c3cc(-c4ccc(F)cc4)[nH]n3)CC2)cc(OC)c1OC | i
Fc1ccc(-c2noc([C@@H]3CCCN3Cc3ccc(Cl)cc3)n2)nc1 | i
OCC1(CN2CCCC2)CCN(Cc2cccc(O)c2)CC1 | -6%
CC1CCc2nn3ccn(CC(=O)Nc4cccc(Cl)c4)c(=O)c3c2C1 (stereo not drawn) | -29%
O=C(c1cn[nH]c1)N1CCC(c2nc(CCOCC3CCCC3)no2)C1 (stereo not drawn) | -12%
COc1ccccc1OCc1nc2c(n1Cc1ccccc1)C(=O)N(Cc1cccc(Cl)c1)CCN2 | 10µM*
CCOC(=O)N1CCN(C(=O)c2ccc3c(c2)N(Cc2cccc(Cl)c2)C(=O)c2ccccc2S3=O)CC1 (stereo not drawn) | -11%
CNC(=O)c1ccn2cncc2c1 | 13%[44.1 µM]
C[C@]1(CO)[C@H]2Cc3sc(NC(=O)c4ccco4)nc3[C@@H](CC(=O)NC3CCCC3)[C@]2(C)CC[C@H]1O | -9%
COc1ccc(Cn2c(=O)c3ccnn3c3ccc(C(=O)O)cc32)cc1 | i
COc1ccc(NC(=O)c2ccc3c(c2)sc2nc(-c4ccc(OC)cc4)cn23)cc1 | i

Bioassay records from PubChem BioAssay.
